This experiment concerns Sonic hedgehog protein (Shh). Put plainly: Sonic hedgehog microarray binding compounds – biochemical, small-molecule microarray, 635/667 nm fluorescence, primary screen (AID 1151).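 Further: Shh protein binding to compounds spotted on small-molecule microarray slides; score combines spot fluorescence intensity with signal-to-noise across triplicate slides.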 The note with it: 635 nm fluorescence, higher = more signal.
On to `CCCC[C@H]1OB(O)C[C@H]2C1=C(COc1ccccc1)C[C@H]1C(=O)N(C)C(=O)[C@H]12`, for which the composite z-score was 0.853.

Compound `O=C1O[C@H](c2ccccc2)[C@H](c2ccccc2)N2[C@H]1[C@@H](C(=O)N1CCN(c3ncccn3)CC1)[C@]1(C(=O)Nc3ccc(C#CC4=CCCCC4)cc31)[C@H]2c1ccc(O)cc1` yielded a composite z-score of 1.13.

As for `C#CCN(CC=C(C)C)[C@H](CO)c1ccccc1`, the composite z-score was 0.0568.

For `Cc1ccc(S[C@]2(C(=O)NCCN3CCOCC3)CC(=O)N(Cc3ccccc3Cl)[C@@H]2c2ccc(CO)cc2)cc1`, the composite z-score was -0.143.

In turn, `O=C1NC(=O)C2C1C=CC(C(O)Cc1ccccc1)N2Nc1ccc(Cl)cc1Cl` (stereo unspecified) returned a composite z-score of -0.546.

`C=CCOC(=O)[C@@H]1[C@H]2C(=O)O[C@H](c3ccccc3)[C@H](c3ccccc3)N2[C@H](c2ccc(OCCOC(=O)[C@@H]3C[C@@H]4C(=O)N5CCC[C@H]5C(=O)N4[C@@H]3c3ccc(O)cc3)cc2)[C@@]12C(=O)Nc1ccc(I)cc12` yielded a composite z-score of 1.82.
